This is part of a sample that, as a whole, favours compounds with a hit. Of some 83,000 tested, about 20% had one in any assay.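 Percent growth is the endpoint: 0 to 100 indicates growth inhibition (40 means 60% inhibition), 0 means no net growth, and negative values indicate cell death.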 Values without a mark were called inactive. The source made the active and inactive calls. Rule for the calls: active = growth percent below 10; inactive = the rest.
Key:
Assay in all cases: NCI-60 one-dose screen, 48 h (100 = growth as untreated, 0 = no growth, -100 = all killed)
Details in all cases: 10 µM unless noted
[1] = tested on: DU-145 prostate
[2] = tested on: K-562 leukemia
[3] = tested on: MALME-3M melanoma
[4] = tested on: MDA-MB-231 breast
[5] = tested on: RXF 393 renal
[6] = tested on: SF-268 CNS
[7] = tested on: SF-295 CNS
[8] = tested on: SF-539 CNS
[9] = tested on: UACC-257 melanoma
[10] = tested on: M14 melanoma
[11] = tested on: HCT-15 colon
[12] = tested on: HT29 colon
[13] = tested on: SNB-75 CNS
[14] = tested on: SNB-19 CNS
[15] = tested on: U251 CNS
[16] = tested on: PC-3 prostate
[17] = tested on: SK-MEL-5 melanoma
[18] = tested on: UACC-62 melanoma
[19] = tested on: LOX IMVI melanoma
[20] = tested on: SK-MEL-28 melanoma

Row | SMILES | growth [1] | growth [2] | growth [3] | growth [4] | growth [5] | growth [6] | growth [7] | growth [8] | growth [9] | growth [10] | growth [11] | growth [12] | growth [13] | growth [14] | growth [15] | growth [16] | growth [17] | growth [18] | growth [19] | growth [20]
1 | COC(=O)CCC1=C(C)C2=NC1=CC1=NC(=CC3=NC(=Cc4[nH]c(/c(=C(/C)O)c4C)=C2)C(C(C)=O)=C3C)C(C)=C1CCC(=O)OC | 110% | 112% | 96% | 103% | 112% | 98.9% | 104% | 97.7% | 90.3% | 108% | 99.8% | 107% | 90.6% | 97.3% | 98.9% | 83.7% | 103% | 97.2% | 96% | 115%
2 | Cc1ccc(NS(=O)(=O)c2ccc3c(c2)C2OCCC2C(c2ccc(C(=O)C(C)C)cc2)N3)cc1C (stereo not given) | 60.9% | 33.6% | 17.1% | 76.5% | 65.4% | 57.8% | 31.9% | 66% | 23.9% | 50% | 32.3% | 44.9% | 61.8% | 68.2% | 49.1% | 28.8% | -32.4% (active) | 47.2% | 64.2% | 51.3%
3 | CC1=CN2C(=O)C3C4=C(CCCC4)SC3N=C2CN1c1c(C)cccc1C (stereo not given) | 104% | 45.8% | 89.7% | 83.9% | 67% | 89.1% | 81.6% | 96.7% | 99.4% | 96.6% | 49.8% | 84% | 106% | 104% | 65% | 63.4% | 87.2% | 66.4% | 79.2% | 110%
4 | O=C1/C(=C/c2ccc(F)cc2)C=C(c2ccccc2)N1CCc1ccccc1 | 81.6% | 71.4% | 39.1% | 57.5% | 56.2% | 74.2% | 35.9% | 79.5% | 38.6% | 46% | 77.9% | 63.2% | -10.5% (active) | 45.1% | 46.9% | 51.2% | 73% | 50.1% | 70.7% | 72.6%
5 | CCOC(=O)c1c2c(n3ccc(NC(=O)OC(C)(C)C)cc13)C(=O)c1ncccc1C2=O | -30.2% (active) | -23.9% (active) | -21.6% (active) | 2.02% (active) | -38.4% (active) | -16.7% (active) | -67.1% (active) | -45.9% (active) | -40.9% (active) | -55.8% (active) | -69.5% (active) | -50.9% (active) | -32.2% (active) | -54.4% (active) | -80.8% (active) | -1.36% (active) | -96% (active) | -75.8% (active) | -68.8% (active) | -18.4% (active)
6 | NNC(=O)c1nc(N)n(-c2ccc(S(N)(=O)=O)cc2)n1 | 92.8% | 96.5% | 97.8% | 88.6% | 110% | 93.3% | 109% | 89.2% | 97.2% | 94.4% | 107% | 99.9% | 92.5% | 96.4% | 88.8% | 89.7% | 96.9% | 99.2% | 93.3% | 108%
7 | Cc1cccc(NC(=O)CSc2nc3ccccc3[nH]2)c1 | 107% | 102% | 105% | 88.5% | 99% | 95.2% | 105% | 98.1% | 111% | 107% | 104% | 122% | 84.2% | 94.9% | 101% | 91% | 103% | 85.1% | 96.8% | 101%
8 | O=C(CSc1nnc(-c2ccc(NC(=O)c3cccnc3)cc2)o1)Nc1cccc(Br)c1 | 102% | 66.3% | 93.1% | 93% | 111% | 102% | 87.2% | 70.6% | 102% | 101% | 90.6% | 107% | 72.1% | 62.9% | 68.7% | 82.8% | 92.9% | 104% | 93.6% | 110%

— PubChem BioAssay (NCI)
